23 sequences from the OligoGym collection can be followed below.
Also: reference of the scale not given here.

For the first experiment, the target named is FAM89B. The experiment is described as follows: pooled miR-30 sensor sort-seq; sequence = guide strand. Conditions: shRNA.
TTGCGCAGCGCGGCCAGCGCTG returned a sensor-assay potency score (higher = more potent) of -1.52.

In turn, TGGATTGACTCGTACAGGCCCC displayed a sensor-assay potency score (higher = more potent) of -0.992.

The sequence TTAAGGAGGCCGCTGAGGCCGC showed a sensor-assay potency score (higher = more potent) of -1.49.

Turning to TCAGGTCTTGGCACAGGTGTTT, the sensor-assay potency score (higher = more potent) is -0.832.

AACATCTCCTTGCGCAGCGCGG had a sensor-assay potency score (higher = more potent) of -1.39.

For the sequence TGACAGGACGACGCGGGCCGGC, the sensor-assay potency score (higher = more potent) is -1.62.

As to ATCGGGAGGCTCCTCGTCGTCA, the sensor-assay potency score (higher = more potent) is -1.39.

As to TGTAGTCCTGGATTGACTCGTA, the sensor-assay potency score (higher = more potent) was -0.175.

Consider TTTGTAGTCCTGGATTGACTCG, for which the sensor-assay potency score (higher = more potent) is -1.36.

For TTGTAGTCCTGGATTGACTCGT, the sensor-assay potency score (higher = more potent) was found to be 0.301.

Consider TCCTGGATTGACTCGTACAGGC, for which the sensor-assay potency score (higher = more potent) was -1.73.

As to TAGTCCTGGATTGACTCGTACA, the sensor-assay potency score (higher = more potent) was -1.39.

The target in the next experiment is FAM9C. The experiment is described as above. Conditions: shRNA.
Turning to TTAACTAAACACTGTCATGTGG, the sensor-assay potency score (higher = more potent) is 0.189.

ATCAGTTACATCTCCCTCCTTT gave a sensor-assay potency score (higher = more potent) of -0.105.

With ATTCTGTTCTTTATTTCGCTGC, the sensor-assay potency score (higher = more potent) was -0.428.

Consider TTACTGGATCCTTTCCTGCAAG, for which the sensor-assay potency score (higher = more potent) was -1.19.

The sequence TTTTGCAATCTTTTCAATCCTT registered a sensor-assay potency score (higher = more potent) of 0.00533.

Consider AACATTTTTAATTCTGTTCTTT, for which the sensor-assay potency score (higher = more potent) is -0.182.

Sequence TATTTTAATTTGTTCTTCCTTT returned a sensor-assay potency score (higher = more potent) of -0.236.

For TAACTAAACACTGTCATGTGGT, the sensor-assay potency score (higher = more potent) stood at 0.0242.

Consider TAACAGGTTTTCTTTCCTCATG, for which the sensor-assay potency score (higher = more potent) is -1.34.

The sequence TTTGCAATCTTTTCAATCCTTT displayed a sensor-assay potency score (higher = more potent) of -0.0948.

With AATATCTTCTAGCTCCTTGGTA, the sensor-assay potency score (higher = more potent) is -0.174.
